VACV mCherry inh = vaccinia inhibition (mCherry reporter). Potency, µM (doses to about 36.5 µM), inactives show top-dose activity change, negative = inhibition, most hits filed as inhibitors. Vaccinia virus mCherry reporter infection, fluorescence. 310,000 compounds, 0.63% hits; calls by dose curve; tested in A549 cells; note: potency is the fitted concentration of half-maximal effect; nearly all actives have a fitted effect of over 35% in size
VACV Venus inh = vaccinia inhibition (Venus reporter); 330,000 compounds, 0.46% hits; Vaccinia virus Venus reporter expression, fluorescence; Potency, µM (top dose mostly 36.5 µM), for inactives: at the highest dose activity change, negative = inhibition, hits mostly inhibitors; AID 720580; calls by dose curve; tested in A549 cells; note: potency is the fitted concentration of half-maximal effect; nearly all actives have a fitted effect of over 30% in size
Marburg entry inh = inhibitors of Marburg virus binding or cell entry | 300,000 compounds, 1.8% hits | Marburg virus pseudotyped entry inhibition, cell reporter | Potency, µM (doses to about 37.8 µM), without a hit: at the highest dose activity change, negative = inhibition, actives largely listed as inhibitors; calls by dose curve; tested in HEK293 cells; note: potency is the fitted concentration of half-maximal effect
FMDV inh = antivirals against foot and mouth disease virus; FMDV antiviral cell-based qHTS; Potency, µM (highest dose often 57.9 µM), inactives show top-dose activity change, negative = inhibition, most hits filed as inhibitors; 410,000 compounds, 1.2% hits; calls by dose curve; tested in HEK293T cells; note: read-out not given here; potency is the fitted concentration of half-maximal effect; nearly all actives have a fitted effect of over 45% in size
HCMV inh = blocks human cytomegalovirus replication. AID 1259415. HFF cells, HCMV-luciferase reporter, 72 h; active compounds read low. activity change, negative = inhibition, % at 57.5 µM. 410,000 compounds, 4.5% hits; in the data active = activity change below about -60%; inconclusive = no clear call, values can overlap the other calls; inactive = above about -39%
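Screen run at 2 compound doses on HFFs infected with reporter HCMV, MOI 1 PFU/cell. Luciferase activity from cell lysates at 72 h post infection gave inhibition relative to buffer-only and Salinomycin wells.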
LASV entry inh = blocks Lassa virus binding to or entry into cells | Lassa virus pseudotype entry inhibition, cell reporter | Potency, µM (top dose mostly 37.9 µM), without a hit: at the top dose activity change, negative = inhibition, most hits filed as inhibitors | AID 540256 | 300,000 compounds, 1.2% hits; calls by dose curve; tested in HEK293 cells; note: potency is the fitted concentration of half-maximal effect; nearly all actives have a fitted effect of over 50% in size
Starred values were filed as active, the others as inactive; i = inactive; ? = inconclusive; . = no result shown; [ ] = remark or other dose. Rows were chosen to be rich in hits. Some 6.5% of all compounds tested hit in one or more screens of this group. % is set by controls: 0 for no effect and ±100 for the full control effect.

SMILES | VACV mCherry inh | VACV Venus inh | Marburg entry inh | FMDV inh | HCMV inh | LASV entry inh
Cc1ccc(CNC(=O)c2nc(SCc3ccccc3C)ncc2Cl)cc1 | -8.0% | -6.7% | 6.7%[46.1 µM] | ? | 0.4 | -0.9%[46.1 µM]
CCc1nn(CCCC(=O)N2CCN(c3cc(Cl)ccc3C)CC2)c(=O)c2cc3occc3n12 | -17.1% | -18.1% | 13.4%[46.1 µM] | -18.4% | -29.0 | -13.9%[46.1 µM]
CCCn1c(=O)c2sccc2n2c(CCCC(=O)Nc3ccc(Oc4ccccc4)cc3)nnc12 | -18.5% | -8.6% | . | -21.3% | -60.9* | -24.5%[46.1 µM]
CC(C)c1nc(N2CCN(C(=O)c3ccccc3)CC2)c(C#N)c2c1COC(C)(C)C2 | -2.7% | -2.0% | 11.6µM* | -25.5% | -4.9 | ?
S=C(NCCc1ccc(Cl)cc1)NC1CCCCC1 | -22.5% | -8.1% | ? | 6.8% | 59.7 | ?
Cc1ccc(-n2nnnc2Sc2nc([N+](=O)[O-])nn2C)cc1C | -24.6% | -12.6% | -20.5% | 0.0% | -16.9 | -21.7%
Fc1ccc(N2CCN(c3nc4ccccc4c4nc(-c5cccnc5)nn34)CC2)cc1 | -13.8% | -1.4% | 7.2%[46.1 µM] | -21.1% | -1.3 | .
CC(=CCO)CCO | . | . | 1.8%[14.2 µM] | . | . | ?
Cc1cccc(CNC(=O)c2sc(=O)n(Cc3ccc(S(C)(=O)=O)cc3)c2C)c1 | -4.7% | -4.1% | . | -28.1% | -68.7* | .
COc1ccc(N2CC(C(=O)N/N=C/c3c[nH]c4ccccc34)CC2=O)cc1 (stereo not given) | i | -9.4% | 7.6%[46.1 µM] | -22.6% | -21.3 | -10.1%
Clc1cccc(CNc2nnnn2-c2ccccc2)c1 | -24.6% | -23.2% | ? | 8.8% | -83.8* | -2.4%
CCC1S/C(=N/N=C/c2ccco2)N(Cc2ccccc2C)C1=O (stereo not given) | . | . | . | -6.8% | -19.8 | .
CC(C)C[C@@H]1COc2cc(N3CCCC3)ccc2S(=O)(=O)N1 | . | . | . | . | -5.8 | .
O=C(Nc1ccc(OCC(F)(F)C(F)F)cc1)c1ccncc1 | i | -15.3% | -27.8%[46.1 µM] | ? | -63.3* | ?
O=c1c2cc(F)ccc2sn1-c1ccccc1 | -22.2% | -27.6% | . | -1.4% | -30.4 | .
CCC(Sc1nc2ncccc2[nH]1)C(=O)NCCc1ccccc1 (stereo not given) | -11.9% | 0.8% | . | -9.9% | -61.3* | .
COc1cc(=O)n2c(c1C(=O)N(C)Cc1nonc1C)CCN(Cc1ccc(C)cc1C)CC2 | -17.8% | 1.1% | . | -12.5% | . | .
O=C(Nc1ccc(OC(F)(F)F)cc1)Nc1cccnc1 | . | . | . | 42.6% | 22.9 | .
CC(C)c1nc(N2CCN(C(=O)c3ccco3)CC2)c(C#N)c2c1COC(C)(C)C2 | i | -15.0% | ? | -19.8% | ? | -24.2%[46.1 µM]
Cc1ccc(CSc2nnc(SCC(=O)N/N=C/c3c(C)nn(-c4ccccc4)c3C)s2)cc1 | -14.2% | -1.5% | ? | 0.0% | -8.8 | 8.2µM*
Cc1cc(C)c(S(=O)(=O)ON2C(=O)c3ccccc3C2=O)cc1C | -12.0% | -1.3% | ? | 25.1µM* | -81.3* | -28.3%
Cc1nc2ccccc2n1/N=C/c1ccc([N+](=O)[O-])o1 | 7.94µM* | 11.2µM* | 14.6µM* | . | -66.7* | ?
O=c1cc(C(F)(F)F)[nH]c2c(C(F)(F)F)cccc12 | ? | 12.6µM* | ? | ? | . | ?
CCOC(=O)c1c(S(=O)(=O)N2CCCC(C(=O)N3CCN(c4ccccc4)CC3)C2)c(C)n(C)c1C (stereo not given) | -12.7% | -15.2% | . | -4.9% | -0.9 | 8.2%[46.1 µM]
Cc1cc2nc(CCN(C(=S)NCC(C)C)C3CCCC3)[nH]c2cc1C | ? | ? | ? | . | -85.3* | ?
SMILES | VACV mCherry inh | VACV Venus inh | Marburg entry inh | FMDV inh | HCMV inh | LASV entry inh
COc1ccccc1C1CN(Cc2cccc3nccnc23)Cc2ccccc2O1 (stereo not given) | -16.2% | -11.6% | . | -7.7% | . | .
O=C(Nc1ccc(S(=O)(=O)N2CCCC2)cc1)c1cnccn1 | i | -0.4% | 0.3%[46.1 µM] | -21.8% | -2.7 | 14.3%[46.1 µM]
NC[C@@H]1O[C@H](O[C@H]2[C@H](O)[C@H](O[C@H]3[C@@H](O)[C@H](N)C[C@H](N)[C@H]3O[C@H]3O[C@H](CN)[C@H](O)[C@H](O)[C@H]3N)O[C@@H]2CO)[C@@H](N)[C@@H](O)[C@@H]1O | . | . | . | -15.0%[16.9 µM] | . | .
CCC1(C2CCN(C(=O)c3ccccc3C(C)=O)CC2)NC(=O)N(CCc2scnc2C)C1=O (stereo not given) | -15.3% | -15.8% | . | -9.3% | . | .
CCOC(=O)c1c(N)c2cc([N+](=O)[O-])ccc2n1C | . | . | . | 4.6% | -16.3 | .
CCC(C)Sc1ccc(-c2nc3ccccn3c2NCc2ccccc2)cc1OC (stereo not given) | ? | ? | . | 39.8µM* | . | .
C=CCNC(=S)N1CCN(Cc2ccc3c(c2)OCO3)CC1 | . | . | . | -7.4% | -98.2* | .
O=C(Nc1nc(-c2cc3ccccc3o2)cs1)c1ccc(S(=O)(=O)N2CCCC2)cc1 | . | . | ? | ? | -83.6* | ?
Cc1ccc(NC(=O)c2cnn3c2NC(=C2CC2)C=C3C(F)F)cc1 | -10.8% | -8.7% | . | . | . | .
O=C(c1ccc(Br)o1)N1CCN(c2ccc3nnc(-c4ccccc4)n3n2)CC1 | -18.2% | -24.0% | . | ? | -72.3* | .
CCCCNC(=O)C(C)(C)n1cc(NC(=O)Cc2ccc(F)cc2)cn1 | . | . | . | . | 1.8 | .
CC(Sc1nnnn1C)C(=O)Nc1ccccc1-c1ccccc1 (stereo not given) | -18.6% | -17.9% | -2.2% | . | ? | 2.4%
C#CCOCCOCCOCCNc1nc(N2CCN(C(=O)CCCCCCCCCCNC(=O)[C@H](CCC(=O)O)n3cc(CCCCCN)nn3)CC2)nc(N2CCN(C(=O)CCCCCCCCCCNC(=O)[C@@H]([C@H](C)O)n3cc(C)nn3)CC2)n1 | i | -10.2% | . | 9.1% | . | .
CC(C)=C1SC(N2CCN(c3ccc(Cl)cc3)CC2)=NC1=O | -23.0% | -15.0% | ? | -14.1% | -75.1* | -2.8%
CCN(CC)c1cc(C)c2cc(NC(=O)/C=C/c3ccccc3Cl)ccc2n1 | -8.5% | -15.9% | -19.6%[46.1 µM] | -15.9% | -106.5* | -17.7%[46.1 µM]
COc1ccc(-c2c3c(=O)n(C)c(=O)n(C)c3c3c(-c4ccc(C)cc4)nc4ccccc4n23)cc1 | -19.7% | 3.3% | -27.1%[46.1 µM] | -23.8% | 27.3 | 2.9%[46.1 µM]
Cc1nnc(-c2ccc(N3CCOCC3)c([N+](=O)[O-])c2)o1 | . | . | . | 19.4% | . | .
Cc1cc(F)ccc1NC(=O)Cn1c(=O)ccc2cc(S(=O)(=O)N3CCC(C)CC3)ccc21 | -12.4% | -13.0% | . | -7.6% | 23.9 | -8.7%[46.1 µM]
CCN(CCCc1ccccc1)CCCc1ccccc1 | -6.2% | -17.2% | 5.8µM* | -10.6% | -17.8 | ?
CC(C)N1C/C(=C/c2cccnc2)C(=O)/C(=C/c2cccnc2)C1 | i | -9.4% | 4.47µM* | 8.91µM* | -36.5 | 12.6µM*
CCOC(=O)CNC(=O)CSc1nnc(NC(=O)c2ccc(C)cc2)s1 | -15.7% | -1.6% | 6.31µM* | -59.7% | -29.1 | ?
Cc1ccc(C)c(-n2c3nc(=O)[nH]c(=O)c-3cc3cc([N+](=O)[O-])ccc32)c1 | -21.2% | -7.6% | ? | 28.2µM* | ? | 3.16µM*

From PubChem BioAssay
